Data published in PubChem BioAssay AID1159580 (chemical genetic matrix, 2015).
Several values for one entry are separate records, joined by “and”; a condition that tells them apart may be missing. Identical values can stand only once. The campaign covered roughly 5,500 compounds. About 2,000 (36%) were called active. Not shown: some 18% with an inconclusive outcome. No stated cut-off is given here; in the data, active means normalized growth mostly below about 0.91 (no sharp cut-off); inconclusive means no clear call, values can overlap the other calls; inactive means mostly above about 0.92. The list shows a part of the results.

Experiment: chemical genetic growth profiling, strain panel (AID 1159580);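 further: tested at 20 µM; growth read once vehicle control cultures reached saturation at 30 °C; 1 = growth at the plate median or of vehicle wells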
Conditions: S. cerevisiae deletion strains, growth OD

Measured: normalized growth

CC1=C2C(=CO[C@H](C)[C@H]2C)C(=O)C(C(=O)O)=C1O
active: locus YHR079C, strain IRE1, stronger effect = lower value 0.794
0.947 (inactive) and 0.851 (active): locus YJL095W, strain BCK1, stronger effect = lower value
0.977 (inactive) and 0.85 (active): locus YHR030C, strain SLT2, stronger effect = lower value
inactive: locus YAL021C, strain ccr4, stronger effect = lower value 0.993 | locus YAL026C, strain drs2, stronger effect = lower value 0.982 | locus YAL030W, strain snc1, stronger effect = lower value 0.977 | locus YBL061C, strain skt5, stronger effect = lower value 0.977 | locus YBR009C, strain hhf1, stronger effect = lower value 0.975 | locus YBR021W, strain FUR4, stronger effect = lower value 0.995 | locus YBR023C, strain chs3, stronger effect = lower value 0.97 | locus YBR171W, strain sec66, stronger effect = lower value 0.981 | locus YBR229C, strain ROT2, stronger effect = lower value 0.978 | locus YBR231C, strain swc5, stronger effect = lower value 0.979 | locus YBR279W, strain paf1, stronger effect = lower value 0.989 | locus YCL011C, strain gbp2, stronger effect = lower value 0.975 | locus YCL016C, strain dcc1, stronger effect = lower value 0.967 | locus YCL029C, strain bik1, stronger effect = lower value 0.986 | locus YCL061C, strain MRC1, stronger effect = lower value 0.967 | locus YCL069W, strain vba3, stronger effect = lower value 0.991 | locus YCR088W, strain abp1, stronger effect = lower value 0.973 | locus YDL005C, strain med2, stronger effect = lower value 0.971 | locus YDL035C, strain GPR1, stronger effect = lower value 0.995 | locus YDL040C, strain nat1, stronger effect = lower value 0.98 | locus YDL074C, strain BRE1, stronger effect = lower value 0.996 | locus YDL101C, strain DUN1, stronger effect = lower value 0.989 | locus YDL134C, strain PPH21, stronger effect = lower value 0.996 | locus YDL185W, strain tfp1, stronger effect = lower value 0.991 | locus YDL192W, strain arf1, stronger effect = lower value 0.983 | locus YDR001C, strain nth1, stronger effect = lower value 0.98 | locus YDR069C, strain doa4, stronger effect = lower value 0.976 | locus YDR101C, strain arx1, stronger effect = lower value 0.983 | locus YDR137W, strain rgp1, stronger effect = lower value 0.912 | locus YDR150W, strain NUM1, stronger effect = lower value 0.981 | locus YDR159W, strain sac3, stronger effect = lower value 0.957 | locus YDR162C, strain NBP2, stronger effect = lower value 0.978 | locus YDR195W, strain ref2 0.969 | locus YDR297W, strain sur2, stronger effect = lower value 0.989 | locus YDR318W, strain mcm21, stronger effect = lower value 0.989 | locus YDR334W, strain swr1, stronger effect = lower value 0.991 | locus YDR335W, strain msn5, stronger effect = lower value 0.994 | locus YDR388W, stronger effect = lower value 0.979 | locus YDR392W, strain spt3, stronger effect = lower value 0.821 | locus YDR502C, strain sam2, stronger effect = lower value 0.971 | locus YEL003W, strain gim4, stronger effect = lower value 0.988 | locus YEL037C, strain rad23, stronger effect = lower value 0.997 | locus YEL061C, strain CIN8 (second series), stronger effect = lower value 0.99 | locus YEL061C, strain CIN8, stronger effect = lower value 0.979 | locus YER015W, strain faa2, stronger effect = lower value 0.98 | locus YER016W, strain bim1, stronger effect = lower value 0.976 | locus YER110C, stronger effect = lower value 0.985 | locus YER111C, strain swi4, stronger effect = lower value 0.983 | locus YER155C, strain BEM2 (second series), stronger effect = lower value 0.938 | locus YER155C, strain BEM2, stronger effect = lower value 0.982 | locus YER167W, strain BCK2, stronger effect = lower value 0.969 | locus YFR010W, strain ubp6, stronger effect = lower value 0.991 | locus YGL078C, strain dbp3, stronger effect = lower value 0.987 | locus YGL086W, strain mad1, stronger effect = lower value 0.96 | locus YGL167C, strain pmr1, stronger effect = lower value 0.963 | locus YGL173C, strain kem1, stronger effect = lower value 0.983 | locus YGL227W, strain vid30, stronger effect = lower value 0.989 | locus YGL240W, strain doc1, stronger effect = lower value 0.97 | locus YGL248W, strain PDE1, stronger effect = lower value 0.991 | locus YGL253W, strain hxk2, stronger effect = lower value 1.01 | locus YGR135W, strain pre9, stronger effect = lower value 0.999 | locus YGR229C, strain SMI1, stronger effect = lower value 0.989 | locus YGR252W, strain gcn5, stronger effect = lower value 1.06 | locus YHR013C, strain ard1, stronger effect = lower value 0.94 | locus YHR027C, strain rpn1, stronger effect = lower value 0.977 | locus YHR079C, strain IRE1 (second series), stronger effect = lower value 0.985 | locus YHR094C, strain hxt1, stronger effect = lower value 0.975 | locus YHR129C, strain ARP1, stronger effect = lower value 0.982 | locus YHR142W, strain chs7, stronger effect = lower value 1.01 | locus YHR200W, strain rpn10, stronger effect = lower value 0.989 | locus YIL066C, strain RNR3, stronger effect = lower value 0.995 | locus YIL073C, strain SPO22, stronger effect = lower value 0.993 | locus YIL125W, strain kgd1, stronger effect = lower value 0.965 | locus YIR030C, strain dcg1, stronger effect = lower value 0.976 | locus YJL092W, strain hpr5, stronger effect = lower value 0.989 | locus YJL095W, strain BCK1 (second series), stronger effect = lower value 0.974 | locus YJL115W, strain asf1, stronger effect = lower value 0.987 | locus YJL129C, strain trk1, stronger effect = lower value 0.927 | locus YJL134W, strain LCB3, stronger effect = lower value 0.975 | locus YJL154C, strain vps35, stronger effect = lower value 0.993 | locus YJL164C, strain tpk1, stronger effect = lower value 0.974 | locus YJL166W, strain qcr8, stronger effect = lower value 0.983 | locus YJL168C, strain set2, stronger effect = lower value 0.98 | locus YJL187C, strain SWE1 (second series), stronger effect = lower value 0.995 | locus YJL187C, strain SWE1, stronger effect = lower value 0.979 | locus YJR043C, strain POL32, stronger effect = lower value 1.02
